What all share (set-up): scale not given: direction of the effect not stated beside the values
In assay [1] the target is Protein translocase subunit SecA (Escherichia coli (strain K12)) (UniProt P10408). Nature of the assay: Assay to Identify E. coli SecA ATPase Inhibitors. It counts as functional. The following applies: 30 µM.
For assay [2], the target named is T1, Ubiquitin-activating enzyme e1, putative (Leishmania donovani (strain BPK282A1)) (UniProt E9BSI1).
T1 sequence (whole entry): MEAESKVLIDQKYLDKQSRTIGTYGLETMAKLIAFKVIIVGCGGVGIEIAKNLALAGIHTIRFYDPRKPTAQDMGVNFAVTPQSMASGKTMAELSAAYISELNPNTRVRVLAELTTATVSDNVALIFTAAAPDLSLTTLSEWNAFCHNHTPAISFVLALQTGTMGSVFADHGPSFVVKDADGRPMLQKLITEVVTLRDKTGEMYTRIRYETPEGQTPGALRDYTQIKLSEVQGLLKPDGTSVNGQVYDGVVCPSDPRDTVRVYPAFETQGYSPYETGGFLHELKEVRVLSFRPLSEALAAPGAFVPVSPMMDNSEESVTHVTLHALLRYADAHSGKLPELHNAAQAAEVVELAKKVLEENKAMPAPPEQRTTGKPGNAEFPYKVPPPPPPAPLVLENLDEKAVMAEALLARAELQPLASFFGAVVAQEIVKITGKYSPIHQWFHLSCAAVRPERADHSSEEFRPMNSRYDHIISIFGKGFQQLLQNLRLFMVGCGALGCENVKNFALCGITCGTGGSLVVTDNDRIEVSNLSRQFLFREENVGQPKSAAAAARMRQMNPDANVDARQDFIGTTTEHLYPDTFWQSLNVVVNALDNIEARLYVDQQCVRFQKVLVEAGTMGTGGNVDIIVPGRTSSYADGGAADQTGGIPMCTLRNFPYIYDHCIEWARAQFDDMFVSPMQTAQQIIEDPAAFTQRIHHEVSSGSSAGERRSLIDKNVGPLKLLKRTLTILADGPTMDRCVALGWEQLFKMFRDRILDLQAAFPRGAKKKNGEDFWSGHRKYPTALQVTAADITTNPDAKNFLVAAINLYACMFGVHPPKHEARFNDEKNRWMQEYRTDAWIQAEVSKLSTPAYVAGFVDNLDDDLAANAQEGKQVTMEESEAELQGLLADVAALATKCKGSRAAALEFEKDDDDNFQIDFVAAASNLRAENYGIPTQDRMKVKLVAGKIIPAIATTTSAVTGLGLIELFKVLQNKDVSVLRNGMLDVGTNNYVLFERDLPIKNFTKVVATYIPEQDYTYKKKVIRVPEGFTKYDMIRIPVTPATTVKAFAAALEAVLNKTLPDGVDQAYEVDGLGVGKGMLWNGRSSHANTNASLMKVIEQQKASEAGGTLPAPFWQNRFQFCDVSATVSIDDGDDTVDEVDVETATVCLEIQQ
Nature of the assay: Leishmania donovani Ubiquitin Activating Enzyme (LdE1). Format: functional. As to conditions: 30 µM.

Assay [3] has as its target AMP-activated protein kinase, AMPK (Homo sapiens) (UniProt P54646+O43741+P54619+Q9UGJ0+Q9Y478+Q13131+Q9UGI9). Description: AMP-dependent Kinase enzyme assay. An in vitro enzyme assay that detects ADP turnover that is directly proportional to AMPK activity. This uses naive AMPK that is activated during the assay with MK-8722. As to conditions: 30 µM. Format: functional.

Assay [4] has as its target Sialic acid-binding Ig-like lectin 9 (Homo sapiens) (UniProt Q9Y336). Description: Hs-Siglec9 ALPHAscreen SOP 20170721. The following applies: 10 µM.
The subject of another assay is Trypanosoma cruzi. Nature of the assay: Trypanosoma cruzi phosphomannomutase and mannose-1-phosphate guanylyltransferase assay. Format: functional. The following applies: 10 µM.
Assay [5] deals with T2, Arginase-2, mitochondrial (Homo sapiens) (UniProt P78540).
T2 sequence (whole entry): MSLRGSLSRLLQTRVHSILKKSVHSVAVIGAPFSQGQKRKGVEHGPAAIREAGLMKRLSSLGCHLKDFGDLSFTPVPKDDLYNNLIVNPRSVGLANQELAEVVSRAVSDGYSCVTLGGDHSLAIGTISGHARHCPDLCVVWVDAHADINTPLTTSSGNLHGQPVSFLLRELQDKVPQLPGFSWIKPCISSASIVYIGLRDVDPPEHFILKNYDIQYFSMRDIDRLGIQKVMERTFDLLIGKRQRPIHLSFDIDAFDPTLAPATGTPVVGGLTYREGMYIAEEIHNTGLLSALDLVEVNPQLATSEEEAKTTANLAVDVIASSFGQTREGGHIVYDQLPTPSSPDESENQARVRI
Description: in vitro enzyme assay to detect the production of urea directly proportional to the activity of Arginase II. Note: in the data most compounds retested in dose-response had high values. Format: functional. As to conditions: 33.3 µM.

Assay [6] addresses T3, Proteasome subunit beta (Trypanosoma cruzi) (UniProt O96673).
T3 sequence (whole entry): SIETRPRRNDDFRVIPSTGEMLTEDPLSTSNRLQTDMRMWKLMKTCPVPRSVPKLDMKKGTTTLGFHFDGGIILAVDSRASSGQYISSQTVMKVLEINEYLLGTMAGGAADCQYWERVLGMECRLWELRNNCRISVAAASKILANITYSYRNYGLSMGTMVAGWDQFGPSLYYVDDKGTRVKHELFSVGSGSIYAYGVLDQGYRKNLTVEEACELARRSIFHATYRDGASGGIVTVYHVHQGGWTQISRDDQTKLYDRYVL
Description: Trypanosoma cruzi proteasome chymotrypsin-like activity (TcProtChymo) assay. Note: in the data most compounds retested in dose-response had high values. Format: functional. As to conditions: 9.37 µM.

The species named for another assay is Homo sapiens. Description: To identify inhibition of the IFN signalling (Jak-Stat) pathway via expression of an eGFP reporter gene under the control of an IFN-stimulated response element (ISRE) containing MxA promoter. Format: functional. The following applies: 30 µM.
Assay [7] concerns the target T4, Tyrosyl-tRNA synthetase, putative (Trypanosoma cruzi (strain CL Brener)) (UniProt Q4DSP6).
T4 sequence (whole entry): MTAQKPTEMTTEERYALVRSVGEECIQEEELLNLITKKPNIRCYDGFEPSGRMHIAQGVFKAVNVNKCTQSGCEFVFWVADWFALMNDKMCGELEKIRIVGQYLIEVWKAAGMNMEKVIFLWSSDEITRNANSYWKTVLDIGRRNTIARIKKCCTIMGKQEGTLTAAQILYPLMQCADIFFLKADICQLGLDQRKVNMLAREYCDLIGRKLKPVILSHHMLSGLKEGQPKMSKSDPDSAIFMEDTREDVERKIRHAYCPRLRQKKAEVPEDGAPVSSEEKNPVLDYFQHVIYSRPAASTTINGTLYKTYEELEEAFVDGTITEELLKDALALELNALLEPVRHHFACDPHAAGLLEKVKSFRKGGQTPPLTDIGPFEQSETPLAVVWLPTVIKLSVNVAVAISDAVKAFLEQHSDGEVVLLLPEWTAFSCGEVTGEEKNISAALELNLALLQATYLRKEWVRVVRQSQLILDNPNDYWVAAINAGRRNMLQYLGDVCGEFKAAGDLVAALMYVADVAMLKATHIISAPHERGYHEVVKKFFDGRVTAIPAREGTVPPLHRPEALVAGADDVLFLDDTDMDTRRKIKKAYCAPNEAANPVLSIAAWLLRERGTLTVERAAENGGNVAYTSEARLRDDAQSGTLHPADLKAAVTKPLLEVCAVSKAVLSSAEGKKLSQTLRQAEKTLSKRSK
Description: Trypanosoma cruzi tyrosyl tRNA synthetase (TcYRS) _High Tyrosine SOP. Note: in the data most compounds retested in dose-response had high values. It counts as functional. The following applies: 30 µM.

In assay [8] the target is T4, Tyrosyl-tRNA synthetase, putative (Trypanosoma cruzi (strain CL Brener)). Description: Trypanosoma cruzi tyrosyl tRNA synthetase (TcYRS) SOP. It counts as functional. The following applies: 30 µM.
The target in assay [9] is Chromo domain-containing protein 1 (Saccharomyces cerevisiae (strain ATCC 204508 / S288c) (Baker's yeast)) (UniProt P32657). Description: ScCHD-1 Enzyme Inhibition Assay. Note: in the data most compounds retested in dose-response had high values. Format: functional. The following applies: 30 µM.
Sequence of Chromo domain-containing protein 1 (Saccharomyces cerevisiae (strain ATCC 204508 / S288c) (Baker's yeast)) (P32657 whole entry, the tested form may be a part): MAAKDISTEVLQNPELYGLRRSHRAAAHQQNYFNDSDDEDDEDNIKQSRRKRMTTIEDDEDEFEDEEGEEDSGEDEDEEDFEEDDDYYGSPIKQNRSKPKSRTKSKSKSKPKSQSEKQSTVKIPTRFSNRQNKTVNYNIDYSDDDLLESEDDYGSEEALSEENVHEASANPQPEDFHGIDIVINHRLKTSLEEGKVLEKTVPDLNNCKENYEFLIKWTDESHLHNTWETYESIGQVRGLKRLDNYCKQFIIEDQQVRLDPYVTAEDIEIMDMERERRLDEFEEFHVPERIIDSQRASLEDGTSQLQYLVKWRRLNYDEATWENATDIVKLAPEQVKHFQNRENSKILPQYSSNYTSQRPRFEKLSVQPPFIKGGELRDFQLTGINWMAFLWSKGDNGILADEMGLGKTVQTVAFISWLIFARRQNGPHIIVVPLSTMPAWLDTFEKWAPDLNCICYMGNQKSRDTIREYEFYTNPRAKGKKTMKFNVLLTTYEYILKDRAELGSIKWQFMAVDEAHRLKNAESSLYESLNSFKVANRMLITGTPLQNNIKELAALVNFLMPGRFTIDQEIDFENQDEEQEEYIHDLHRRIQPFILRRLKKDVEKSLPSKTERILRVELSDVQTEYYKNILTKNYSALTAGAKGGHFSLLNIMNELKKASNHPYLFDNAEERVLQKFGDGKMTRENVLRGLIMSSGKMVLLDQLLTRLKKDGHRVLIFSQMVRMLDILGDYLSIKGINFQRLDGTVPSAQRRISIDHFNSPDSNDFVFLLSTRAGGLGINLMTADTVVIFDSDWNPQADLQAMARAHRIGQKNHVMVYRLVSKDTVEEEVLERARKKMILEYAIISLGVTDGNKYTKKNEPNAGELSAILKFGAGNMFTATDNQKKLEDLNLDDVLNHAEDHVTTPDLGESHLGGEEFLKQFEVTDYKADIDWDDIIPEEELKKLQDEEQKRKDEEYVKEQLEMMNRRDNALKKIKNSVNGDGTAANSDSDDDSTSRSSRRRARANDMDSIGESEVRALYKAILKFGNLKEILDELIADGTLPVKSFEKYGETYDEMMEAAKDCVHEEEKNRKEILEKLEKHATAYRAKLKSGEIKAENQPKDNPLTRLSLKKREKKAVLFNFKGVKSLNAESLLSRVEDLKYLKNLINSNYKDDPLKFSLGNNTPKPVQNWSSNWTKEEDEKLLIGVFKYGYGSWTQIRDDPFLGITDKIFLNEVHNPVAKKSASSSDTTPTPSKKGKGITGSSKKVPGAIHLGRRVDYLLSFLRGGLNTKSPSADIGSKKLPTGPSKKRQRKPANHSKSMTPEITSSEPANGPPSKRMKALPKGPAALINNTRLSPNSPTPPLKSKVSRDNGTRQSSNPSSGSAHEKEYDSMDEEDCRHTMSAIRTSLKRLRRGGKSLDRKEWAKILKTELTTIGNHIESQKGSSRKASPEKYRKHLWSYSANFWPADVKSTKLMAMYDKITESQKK

Drawing on ChEMBL document CHEMBL3988442, “University of Dundee, Small-Polar-MMV Screening Library” (2021), this text covers Percent Effect for 11 compounds.

For some of these results: Measured potencies and affinities stand elsewhere.

Sequence of Protein translocase subunit SecA (Escherichia coli (strain K12)) (P10408 whole entry): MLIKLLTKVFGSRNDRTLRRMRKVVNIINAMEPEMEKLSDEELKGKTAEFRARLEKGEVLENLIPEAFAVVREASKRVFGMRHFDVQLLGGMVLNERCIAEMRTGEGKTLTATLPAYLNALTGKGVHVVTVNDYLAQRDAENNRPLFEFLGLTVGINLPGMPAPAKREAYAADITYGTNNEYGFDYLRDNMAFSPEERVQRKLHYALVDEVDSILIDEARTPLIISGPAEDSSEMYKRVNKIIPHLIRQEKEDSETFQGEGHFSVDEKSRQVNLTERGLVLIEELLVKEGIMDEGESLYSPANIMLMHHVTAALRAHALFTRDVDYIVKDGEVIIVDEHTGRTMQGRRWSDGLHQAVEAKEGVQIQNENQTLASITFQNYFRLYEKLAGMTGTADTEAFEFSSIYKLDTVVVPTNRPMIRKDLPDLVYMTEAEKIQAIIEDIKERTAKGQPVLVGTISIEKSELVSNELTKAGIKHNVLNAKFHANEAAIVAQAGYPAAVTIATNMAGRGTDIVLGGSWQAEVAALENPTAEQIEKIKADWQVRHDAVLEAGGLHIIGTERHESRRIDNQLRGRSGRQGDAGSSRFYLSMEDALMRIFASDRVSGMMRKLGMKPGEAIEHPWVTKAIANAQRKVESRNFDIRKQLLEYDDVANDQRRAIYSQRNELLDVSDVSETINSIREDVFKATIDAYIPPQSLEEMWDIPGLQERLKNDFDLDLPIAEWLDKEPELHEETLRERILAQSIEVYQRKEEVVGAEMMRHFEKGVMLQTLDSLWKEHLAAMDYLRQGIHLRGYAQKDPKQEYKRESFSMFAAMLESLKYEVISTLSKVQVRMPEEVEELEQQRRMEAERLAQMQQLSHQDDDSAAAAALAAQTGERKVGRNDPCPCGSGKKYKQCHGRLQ
Sequence of Sialic acid-binding Ig-like lectin 9 (Homo sapiens) (Q9Y336 whole entry): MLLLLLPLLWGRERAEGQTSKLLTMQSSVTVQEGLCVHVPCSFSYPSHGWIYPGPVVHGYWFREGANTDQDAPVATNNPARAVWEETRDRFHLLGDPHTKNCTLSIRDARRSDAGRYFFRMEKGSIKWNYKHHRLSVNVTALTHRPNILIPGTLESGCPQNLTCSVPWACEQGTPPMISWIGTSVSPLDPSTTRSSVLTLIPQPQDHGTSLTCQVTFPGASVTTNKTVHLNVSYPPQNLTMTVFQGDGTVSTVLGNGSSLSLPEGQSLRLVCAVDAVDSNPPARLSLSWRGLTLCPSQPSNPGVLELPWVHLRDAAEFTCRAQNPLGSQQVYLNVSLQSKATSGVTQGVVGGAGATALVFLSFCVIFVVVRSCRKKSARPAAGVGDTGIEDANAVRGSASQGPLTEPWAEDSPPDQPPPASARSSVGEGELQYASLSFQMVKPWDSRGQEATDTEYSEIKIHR

With `Cc1cc(CN(C)C(=O)C2CCS(=O)(=O)C2)no1` (stereo unspecified), the Percent Effect in assay [1] was 0.281%; in assay [2] it was 18.2%; in assay [3], -1.29%; in assay [4], -9.12%; in the assay with Trypanosoma cruzi, 4.21%; in assay [5], 2.74%. Further, the Percent Effect in [6] is 14%; in the assay filed under Homo sapiens, 31.4%; in [7] it was 5.71%; in [8], 21.2%; in assay [9], -8.16%.

Consider `COC(=O)c1ccc(C2CC(=O)Oc3cc(C)[nH]c(=O)c32)cc1` (stereo unspecified), for which the Percent Effect was -1.55% in assay [1]; 6.67% in assay [2]; -1.14% in assay [3]; 0.386% in [4]; 4.71% in the assay with Trypanosoma cruzi; -2.99% in assay [5]. The Percent Effect in assay [6] was 7.58%; in the assay filed under Homo sapiens it was -1.51%; in assay [7], 6.35%; in [8], 5.13%; in [9], -3.36%.

In the case of `Cc1cc(C2CCCN(C(=O)c3cnn(C)c3)C2)ccn1` (stereo unspecified), the Percent Effect was -5.39% in [1]; 9.46% in [2]; 10.9% in [3]; 0.0727% in [4]; 5.93% with Trypanosoma cruzi; -0.696% in assay [5]. Further, the Percent Effect is 12.3% in [6]; -13.7% in the assay listed under Homo sapiens; 8.6% in assay [7]; 11.7% in assay [8]; -9.36% in [9].

As to `COc1ccc(NC(C)C(=O)N2CCN(Cc3ccccc3)CC2)cn1` (stereo unspecified), the Percent Effect in assay [1] is -0.598%; in assay [2], -2.74%; in assay [3], -258%; in assay [4] it was -6.68%; in the assay on Trypanosoma cruzi, -0.783%; in assay [5], 3.18%. Further, the Percent Effect in assay [6] was -6.21%; in the assay filed under Homo sapiens, 4.99%; in assay [7], 1.07%; in [8], 0%; in assay [9], -0.618%.

As for `COCC1c2c(cnn2C)CCN1Cc1ccoc1` (stereo unspecified), the Percent Effect in assay [1] is -4.26%; in assay [2] it was -2.7%; in assay [3] it was 3.57%; in assay [4], 2.05%; in the assay on Trypanosoma cruzi it was -1.95%; in assay [5], -1.67%. Besides, the Percent Effect in assay [6] was 0.0845%; in the assay listed under Homo sapiens it was -9.84%; in assay [7] it was 0.99%; in [8], 3.66%; in [9], 2.42%.

Consider `O=C(CCc1cccs1)N1CCC(Nc2cccnn2)CC1`, for which the Percent Effect in assay [1] is -7.51%; in assay [2] it was -23.7%; in [3], -9.73%; in [4], 4.64%; in the assay with Trypanosoma cruzi, 8.87%; in assay [5], 1.8%. Further, the Percent Effect in [6] was 9.73%; in the assay listed under Homo sapiens, 5.28%; in assay [7] it was 9.36%; in assay [8] it was 23.5%; in assay [9], -11.1%.

In the case of `O=C(c1ccc(Cl)o1)N1CCCC(c2cc(C(F)(F)F)[nH]n2)C1` (stereo unspecified), the Percent Effect in [1] is -4.11%; in [2], 7.89%; in assay [3], 8.92%; in assay [4], -5.86%; in the assay with Trypanosoma cruzi, -4.95%; in assay [5], -0.719%. Besides, the Percent Effect in assay [6] is 2.45%; in the assay filed under Homo sapiens, 29.4%; in assay [7], 3.45%; in assay [8], 3.7%; in assay [9], -2.91%.

Regarding `O=C(C1=CCCC1)N1C[C@H](Oc2cccnc2)[C@H]2OCCC[C@H]21`, the Percent Effect is 1.45% in [1]; 5.41% in assay [2]; 3.36% in [3]; -3.91% in [4]; -0.977% in the assay on Trypanosoma cruzi; -2.08% in assay [5]. Besides, the Percent Effect in [6] was 3.47%; in the assay filed under Homo sapiens, 7.05%; in assay [7], 92.1%; in [8], 3.66%; in assay [9], -17.8%.

Consider `O=C(NCCn1ccnc1)c1cccc(F)c1`, for which the Percent Effect in assay [1] is -1.92%; in [2] it was 18.4%; in assay [3], -6.48%; in [4], -8.53%; in the assay with Trypanosoma cruzi, -4.39%; in [5], 0.36%. Also, the Percent Effect in assay [6] was 9.56%; in the assay listed under Homo sapiens it was -11.5%; in [7] it was 5.42%; in assay [8], 13.6%; in assay [9] it was -6.88%.

On to `Cn1cnc2c1C(COCC1CCOCC1)CN(C1CCOCC1)C2` (stereo unspecified), for which the Percent Effect in assay [1] was -3.42%; in assay [2], 13.3%; in assay [3] it was 10.9%; in assay [4], 4.02%; with Trypanosoma cruzi, -2.76%; in assay [5] it was 3.96%. The Percent Effect was 6.96% in assay [6]; -11.2% in the assay listed under Homo sapiens; 5.32% in assay [7]; 11.5% in assay [8]; -4.46% in assay [9].

With `CCc1nc(CN(C)CC2CCN(CCO)CC2)no1`, the Percent Effect in assay [1] is 0.69%; in assay [2], 2.7%; in assay [3], -8.99%; in assay [4] it was 9.52%; with Trypanosoma cruzi, 6.56%; in assay [5], 10%. The Percent Effect in assay [6] was -1.55%; in the assay filed under Homo sapiens, -14.8%; in assay [7], 2.65%; in [8] it was 9.76%; in assay [9], -0.692%.
